Assay results as given in PubChem BioAssay (NCATS).
Results filed as inconclusive are left out. Calls of active or inactive are those of the source. The call rests on the fitted dose curve; in most records, active means well fitted curve in the direction sought with a large enough effect; inconclusive means small, poorly fitted or top-dose-only effect, or another doubt; inactive means no such curve, though single readings can be large; an effect the other way counts as inactive or inconclusive.

How the values were obtained:
[1] = COV-362 Cancer Cell Toxicity qHTS against the NCATS CANVASS Library (AID 1347352)
How it was run: (§1)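 Toxicity was measured as CellTiter-Glo luminescence after 72 h exposure to an 11-point compound series. Compound was added to 1000 cells/well 4 h after seeding.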

[2] = A2780 Cisplatin Sensitive Ovarian Cancer Cell Toxicity qHTS against the NCATS CANVASS Library (AID 1347353); conditions: A2780 ovarian cancer viability, ATPLite luminescence, 72 h; at 15.4 µM (top of the series); further: nearly all actives have a fitted effect of over 60% in size
From the text: Natural products and their derivatives continue to be wellsprings of nascent therapeutic potential. However, many laboratories have limited resources for biological evaluation, leaving their previously isolated or synthesized compounds largely or completely untested. To address this issue, the Canvass library of natural products was assembled (https://tripod.nih.gov/canvass), in collaboration with academic and industry researchers, for quantitative high-throughput screening (qHTS) across a diverse set of cell-based and biochemical assays. The pure (>85% purity by liquid chromatography/mass spectrometry [LC/MS]) Canvass library of 346 natural products were submitted by 45 academic laboratories and companies around the world. We collected pure natural products to circumvent deconvolution and structure elucidation due to time and resource limitations. The library was formatted into 1536-well plates and evaluated in 50 qHTS (in an 11-pnt concentration series) bioassays with broad scope of disease-relevant mechanisms. The resulting data set from 50 different assays was then systematically analyzed to identify overall trends and specific natural products with interesting biological activities. […]
Cancer Cell Toxicity protocol 1. […] Luminescence signal was acquired via the ViewLux plate reader (PerkinElmer) using a clear filter, 2 second exposure and 2x binning settings.

[3] = UWB1.289-WTBRCA1 Cancer Cell Toxicity qHTS against the NCATS CANVASS Library (AID 1347354)
How it was run: as §1

[4] = HEK-293 Cancer Cell Toxicity qHTS against the NCATS CANVASS Library (AID 1347355); conditions: HEK-293 viability, CellTiter-Glo luminescence, 72 h; at 15.4 µM (top of the series); further: nearly all actives have a fitted effect of over 65% in size
How it was run: as §1

[5] = HPAF-II 24hr Apoptosis Induction qHTS against the NCATS CANVASS Library (AID 1347356)
How it was run: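 Caspase-Glo 3/7 luminescence, read after 15 min room-temperature development, measures apoptosis in HPAF-II cells treated 24 h at 37 degrees C with an 11-point concentration series; 500 cells/well; doxorubicin control.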

[6] = HEK293 18hr Apoptosis Induction qHTS against the NCATS CANVASS Library (AID 1347357)
How it was run: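 Caspase-3/7 luminescence (DEVD substrate, Caspase-Glo) after 18 h compound exposure of HEK293 cells, 500 cells/well; 11-point series; doxorubicin titration as control.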

[7] = HPAF-II 12hr Apoptosis Induction qHTS against the NCATS CANVASS Library (AID 1347358)
How it was run: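 Caspase-3/7 activation by DEVD-substrate luminescence (Caspase-Glo 3/7, 15 min, room temperature) after a 12-hour compound exposure in 11 concentrations, of HPAF-II pancreatic cells seeded at 500/well in DMEM with 10% FBS.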

[8] = HEK293 24hr Apoptosis Induction qHTS against the NCATS CANVASS Library (AID 1347359)
How it was run: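 Caspase-3/7 activation measured as luminescence from the DEVD-based Caspase-Glo reagent, 15 min at room temperature, following 24-hour compound treatment of HEK293 cells.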

[9] = HPAF-II 18hr Apoptosis Induction qHTS against the NCATS CANVASS Library (AID 1347360)
How it was run: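 Caspase-Glo 3/7 luminescence (DEVD substrate) after 15 min RT; HPAF-II, 500 cells/well, 18 h compound exposure at 37 degrees C, qHTS series; doxorubicin control 0.1nM - 4uM.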

[10] = HEK293 12hr Apoptosis Induction qHTS against the NCATS CANVASS Library (AID 1347361)
How it was run: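 500 HEK293 cells/well; cpds pin-transferred, 11-pt conc series; 12 h, 37 degrees C/5% CO2; Caspase-Glo 3/7 added, 15 min RT dark; luminescence.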

Measured: outcome

C[C@@H]1O[C@@H](OC[C@H]2O[C@@H](Oc3c(-c4ccc(O)c(O)c4)oc4cc(O)cc(O)c4c3=O)[C@H](O)[C@@H](O)[C@@H]2O)[C@H](O)[C@H](O)[C@H]1O
inactive: all assays above
